Compound activity (PubChem)
TTR transcr act = activators of transthyretin transcription; SH-SY5Y TTR promoter Gaussia luciferase, luminescence; 100% = recombinant luciferase protein wells; activation, % at 16.7 µM; 1.3% of 92,000 active;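 active = activation above the mean of all tested compounds plus 3 SD, cut at about 9.5% in these data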;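 note: cells exposed to compounds for one day before reading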
HuH7 TTR inh = decreases TTR transcription in HuH7 cells in activator counter-screen | 4% of 1,100 active | HuH7 TTR promoter-Gaussia luciferase reporter, luminescence | inhibition, % at 16.7 µM | shares compounds with TTR transcr act;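 active = average inhibition above the solvent-only control wells' mean plus 3 SD, cut at about 15% in these data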;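 note: inhibitors lower well luminescence so higher value means more inhibition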
TTR act confirm = human TTR transcription activation, confirmation; shares compounds with TTR transcr act; SHSY5Y TTR promoter Gaussia luciferase, luminescence; 100% = purified Lucia enzyme wells, no cells; activation, % at 16.7 µM; 1,100 tested, under 10 active; AID 1117280;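 active = mean activation above a set limit taken from the earlier primary screen, cut at about 11% in these data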
Hits are given with their value; - = inactive. This excerpt belongs to a sample that is enriched for hits.

SMILES	TTR transcr act	others
c1csc(CNc2ncnc3ccc(-c4ccc5c(c4)OCO5)cc23)n1	-
CCOC(=O)C(=O)Nc1ccccc1C(=O)NC(C)C	-
O=C(Cc1cccs1)N/N=C/c1ccccn1	15	HuH7 TTR inh=-;TTR act confirm=-
COc1ccc(NC(=O)c2oc3ccccc3c2CSC)cc1S(=O)(=O)N1CCOCC1	-
CC(C)(C)OC(=O)N1CCC(N[C@@H](Cc2ccccc2)C(=O)NCCc2c[nH]c3ccccc23)(C(=O)NC2CCCCC2)CC1	-
Cc1ccc(CNc2ncnc3[nH]ncc23)cc1	-
O=C1CCC[C@H]2C[C@H](NCc3ccccc3Cl)CC[C@]23CCCN13	-
C#CCNC(=O)C[C@H]1C(=O)N(CCCOC)C2=CCCC[C@@]21C(=O)OCC	-
Cc1cccc(C)c1-n1nnnc1C1(C)CCC(=O)N1Cc1cccc(C(F)(F)F)c1 (stereo not given)	-
COc1ccccc1NS(=O)(=O)c1cc(NC(=O)c2cc(F)c(F)c(F)c2F)ccc1N1CCOCC1	27.4	HuH7 TTR inh=-;TTR act confirm=-
CCOc1cc2[nH]c(=S)n(CCCCC(=O)NCc3ccco3)c(=O)c2cc1OCC	-
C=CCNC(=S)/C(=C(\[O-])c1ccc(Cl)cc1)[n+]1ccccc1	-
COc1cc(C(=O)NCCC(=O)NCCc2ccc(Cl)cc2)cc(OC)c1OC	-
C[C@H](CO)N1C[C@H](C)[C@H](CN(C)C(=O)c2ccncc2)OCc2cnnn2CCCC1=O	18	HuH7 TTR inh=-;TTR act confirm=-
CCN(CC)C(=O)C1=C(C)N(CCC2=CCCCC2)C(=O)C(CC(=O)NCCc2ccccn2)C1 (stereo not given)	24	HuH7 TTR inh=-;TTR act confirm=-
CCOC(=O)C1=C(CS(=O)(=O)c2ccccc2)NC(=O)NC1c1ccccc1 (stereo not given)	-
O=C(CCl)c1cc2c3c(c1)CC(=O)N3CCC2	11	HuH7 TTR inh=75;TTR act confirm=-
Cc1ccc2nc(/C(C#N)=C\c3ccc(Oc4ccc([N+](=O)[O-])cn4)cc3)[nH]c2c1	-
COC(=O)[C@]12C[C@H](CC(=O)NCc3ccccc3)C(=O)N(Cc3ccc4c(c3)OCO4)C1=C[C@H](C(C)C)O[C@@H]2C1CC1	-
O=C(CS(=O)(=O)Cc1ccccc1)NCCc1ccc(F)cc1	-
Cc1ccc(NS(=O)(=O)c2cc3c(cc2Cl)NC(=O)CO3)cc1C	-
CCN(C(=O)CN1C(=O)NC2(CCC(C)CC2)C1=O)C1CCCCC1 (stereo not given)	-
Cc1noc(C)c1S(=O)(=O)NC(=O)C1(C)CCN1C(=O)Cc1ccc(-c2ccccc2)cc1 (stereo not given)	-
N#Cc1ccc(-c2cccc3nccn23)cc1	-
COc1ccc(NC(=O)CN(C)C(=O)CNC(=O)c2ccc3c(c2)OCO3)cc1	-
SMILES	TTR transcr act	others
Cc1ccc(NC(=O)N(Cc2cccs2)Cc2cc3cc4c(cc3[nH]c2=O)OCO4)cc1	-
O=C(NCc1nc2ccccc2[nH]1)C1=C[C@H](C2CCCCC2)C[C@H](OCCCCO)O1	-
NNC(=O)c1nn(-c2ccc(Cl)cc2)cc1O	-
O=C(COC(=O)/C=C/c1ccc(F)cc1)NC1CCCC1	-
COc1ccc(-c2cc(C(F)(F)F)n3nc(C)cc3n2)cc1	14	HuH7 TTR inh=-;TTR act confirm=-
CC(C)CCN1NC2(CCCC(C)C2)NC1=S (stereo not given)	13	HuH7 TTR inh=-;TTR act confirm=-
CCCCn1nnnc1C(c1ccc(OC)cc1)N1CCN(C/C=C/c2ccccc2)CC1 (stereo not given)	-
Cn1c(NC(=O)C2CC2)cc(=O)n(C)c1=O	9.9	HuH7 TTR inh=-;TTR act confirm=-
COC(=O)[C@]12C[C@H](CC(=O)NCCCN3CCCC3=O)C(=O)N(CCC3=CCCCC3)C1=C[C@H](C1CCCC1)O[C@@H]2C	-
CCn1c(C(O)c2cccc(OC)c2OC)nc2ccccc21 (stereo not given)	-
CS(=O)(=O)N1c2ccccc2C[C@H]1Cc1cc2ccccc2o1	-
C/C=C/C=C\C(=O)Nc1cccc(C2=NOC3(C2)C[C@@H](C(N)=O)N(C(=O)/C(C)=C/C)C3)c1 (stereo not given in full)	-
O=C1NC(=O)N(Cc2ccccc2)CC1Br (stereo not given)	-
Cc1ccc(CN2C(=O)N/C(=C\c3ccc(-c4ccc(C(=O)O)cc4C)o3)C2=O)cc1	10.7	HuH7 TTR inh=-;TTR act confirm=-
C=CCOC(=O)c1ccccc1C(=O)OCC1CO1 (stereo not given)	-
Cc1cccc(CN2C[C@]34C=C[C@@H](C[C@@H]3S2(=O)=O)O4)c1	-
COc1ccc(N2CCN(C(=O)c3ccc4ccccc4n3)CC2)cc1	-
Nc1ccc(NC(=O)c2cccc(C(=O)Nc3ccc(N)cc3Cl)c2)c(Cl)c1	-
COC(=O)[C@]12C[C@H](CC(=O)NCc3cccc4ccccc34)C(=O)N(Cc3cccc4ccccc34)C1=C[C@H](C1CCCC1)O[C@@H]2C	-
O=C(NNC(=O)c1cc(-c2ccc(Br)cc2)nc2ccccc12)c1csc(N2CCOCC2)n1	-
CN(C)CC(=O)N1c2ccccc2Sc2ccc(Cl)cc21	-
c1nc(NCC2CCCCO2)c2cc(-c3ccc4c(c3)OCO4)ccc2n1 (stereo not given)	-
CCOCCCNC(=O)CCNC(=O)c1cc(OC)c(OC)c(OC)c1	-
O=C(COC(=O)c1cccc(F)c1)Nc1cccnc1Cl	-
COC(=O)c1ccc(Cn2ccc3ccc(-c4ccc5ccn(Cc6ccccc6)c5c4)cc32)cc1	-
SMILES	TTR transcr act	others
CSc1nnc(-c2sc3cc(C(F)(F)F)cnc3c2-c2ccccc2)n1C	-
O=C(CNC(=O)c1ccccc1)NCC(=O)OCC(=O)c1ccccc1Cl	-
C[C@@H]1CN([C@H](C)CO)C(=O)CCCn2nncc2CO[C@H]1CN(C)C(=O)c1ccccc1	-
COC(=O)c1ccc(NC(=O)CSc2nc(=O)n3cccc(C)c3n2)cc1	-
Cc1ccc(NC(=O)c2cccc(NC(=O)CC3SC(N4CCCCC4)=NC3=O)c2)nc1 (stereo not given)	9.8	HuH7 TTR inh=-;TTR act confirm=-
O=C(CN1CCN(c2ccccc2F)CC1)NC(=O)NC1CCCCC1	-
CC(C)CN(CC(C)C)C(=O)Cc1coc2ccc3ccccc3c12	-
Cc1ccc(-c2nc3ccccc3nc2-c2ccccc2)cc1	-
COC(=O)CSc1ccc(C#N)c(SCC(=O)OC)c1	-
COc1ccc(C2=NCCn3nc4cc(OC)ccc4c32)cc1	-
CNc1ccc(C2(O)C(=O)c3ccccc3C2=O)cc1	-
O=C(Nc1ccc(F)cc1)N(Cc1cccs1)Cc1cc2cc3c(cc2[nH]c1=O)OCO3	27.5	HuH7 TTR inh=-;TTR act confirm=-
C/C=C\C=C/C(=O)Nc1cccc(C2=NOC3(C2)C[C@H](C(N)=O)N(C(=O)CC)C3)c1 (stereo not given in full)	-
Cn1c(NC(=O)c2ccc(C(C)(C)C)cc2)cc(=O)n(C)c1=O	-
O=C(NCc1ccccc1)c1cc(=O)c2ccccc2o1	26	HuH7 TTR inh=-;TTR act confirm=-
Cc1cccc(CNS(=O)(=O)c2ccc(-c3ccc(=O)[nH]n3)s2)c1	-
CN1CCN(C2CN(Cc3ccccc3)S(=O)(=O)C2)CC1 (stereo not given)	-
C[C@@H]1CN([C@H](C)CO)S(=O)(=O)c2ccc(C#CC3CCCC3)cc2O[C@H]1CN(C)C(=O)Cc1ccccc1	-
Cc1csc(NC(=O)c2nc3nccc(C)n3n2)n1	11	HuH7 TTR inh=-;TTR act confirm=-
Cc1cnc(C(=O)OCC(=O)Nc2cc(S(=O)(=O)N3CCOCC3)ccc2Cl)cn1	-
N#C/C(=C\c1cccc(Br)c1)C(=O)N1CCCCC1	-
Cc1ccccc1C(=O)N1CCC(C(=O)NN2C(=O)NC3(CCCCC3)C2=O)CC1	-
CCN1C(=O)N(c2cccc3ccccc23)C(C)=CC1(C)C	28	HuH7 TTR inh=-;TTR act confirm=-
O=[N+]([O-])c1cccnc1N1CCOCC1	-
Cc1oc(-c2ccccc2)cc1C(=O)NC1CCN(Cc2ccccc2)CC1	9.8	HuH7 TTR inh=-;TTR act confirm=-
Cc1cc(N2CCN(C(=O)c3ccco3)CC2)n2ncnc2n1	-
